# PubChem BioAssay (EPA / NIEHS)
# Active and inactive are the calls of the source. The calls were made as follows: active = hit-call score of the fitted dose curve at least 0.9, where 1 is the maximum; inactive = score below 0.9.
# Read-out: cysteine-aspartic acid protease (CASP8), CASP8 (gene 841)
# Assay: LTEA_HepaRG_CASP8: Life Technologies and Expression Analysis (LTEA) Assay for cysteine-aspartic acid protease (CASP8) using HepaRG (AID 2283480)
# Conditions: mRNA level, 48 h; actives raise or lower the signal
# Method in brief: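 HepaRG, 48 h exposure, duplicate wells; 8 conc, half-log from 100 uM, 0.5% DMSO. Serum-free induction medium. CASP8 mRNA by TaqMan qRT-PCR, norm. ACTB/GAPDH/POLR2A; gain/loss fitted vs DMSO.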
row,Compound,outcome
1,CC(=O)OCC(COC(C)=O)OC(C)=O,inactive
2,CCCC(=O)O,inactive
3,Cc1cc(Cc2ccc(N)c(C)c2)ccc1N,inactive
4,CCCCC(CC)CO (stereo not given),inactive
5,CC1(C)C(=O)NC(=O)N1CO,inactive
6,O=C(O)CC(O)(CC(=O)O)C(=O)O,inactive
7,CCCCCCC(CCCCCCCCCCC(=O)OCC(COC(C)=O)OC(C)=O)OC(C)=O (stereo not given),inactive
8,NC1CCCCC1,inactive
9,CC(C)(O)c1ccc(CNC(=O)c2cccnc2Oc2ccc(F)cc2)cc1,inactive
10,C=CCCCCCCCCCCCC,inactive
11,CC(C)OC(=O)C(C)(C)Oc1ccc(C(=O)c2ccc(Cl)cc2)cc1,inactive
12,O=C(Oc1ccccc1)c1cccc(C(=O)Oc2ccccc2)c1,inactive
13,CN(C)C(=O)NC1(c2ccccc2)CCN(CCC[C@]2(c3ccc(Cl)c(Cl)c3)CCCN(C(=O)c3ccccc3)C2)CC1,inactive
14,O=C1OC(c2ccc(O)cc2)(c2ccc(O)cc2)c2ccccc21,inactive
15,CC(=O)OC1CC(C)OC(C)O1 (stereo not given),inactive
16,O=C(O)c1cccnc1,inactive
17,NCCOCCOCCN,inactive
18,O=C1O[C@H]([C@H](O)CO)C(O)=C1O,inactive
19,CCN(CC)CCOc1ccc(C(=C(Cl)c2ccccc2)c2ccccc2)cc1,inactive
20,CCCCC(CC)COP(=O)(OCC(CC)CCCC)OCC(CC)CCCC (stereo not given),inactive
21,CC(=O)CC(c1ccccc1)c1c(O)c2ccccc2oc1=O (stereo not given),inactive
22,C/C=C/c1ccc(OC)cc1,inactive
23,O=C(O)c1[nH]n(-c2ccc(S(=O)(=O)O)cc2)c(=O)c1N=Nc1ccc(S(=O)(=O)O)cc1,inactive
24,Oc1ccc(O)cc1,inactive
25,CC(C)c1cccc(C(C)C)c1,inactive
26,NC=O,inactive
27,CCc1nc(N)nc(N)c1-c1ccc(Cl)cc1,inactive
28,Cn1cnc2c1c(=O)[nH]c(=O)n2C,inactive
29,CC(=O)[C@@]1(O)CC[C@H]2[C@@H]3CCC4=CC(=O)CC[C@]4(C)[C@H]3CC[C@@]21C,inactive
30,Cc1cn([C@H]2C=C[C@@H](CO)O2)c(=O)[nH]c1=O,inactive

# Read-out: Cytochrome P450 (CYP2B6), CYP2B6 (gene 1555)
# Assay: LTEA_HepaRG_CYP2B6: Life Technologies and Expression Analysis (LTEA) Assay for Cytochrome P450 (CYP2B6) using HepaRG (AID 2283481)
# Conditions: mRNA level, 48 h; actives raise or lower the signal
# Method in brief: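 Differentiated HepaRG cells, serum-free induction medium, exposed 48 h in duplicate to 8-point half-log concentrations from 100 uM in 0.5% DMSO. CYP2B6 mRNA by qRT-PCR, normalized to ACTB, GAPDH, POLR2A; bidirectional fit versus DMSO.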
Compound,outcome,AC50
CCCC(=O)O,inactive,–
CCCCC(CC)CO (stereo not given),inactive,–
CCCCCCC(CCCCCCCCCCC(=O)OCC(COC(C)=O)OC(C)=O)OC(C)=O (stereo not given),inactive,–
CC(C)(O)c1ccc(CNC(=O)c2cccnc2Oc2ccc(F)cc2)cc1,–,0.432 µM (active)
O=C1OC(c2ccc(O)cc2)(c2ccc(O)cc2)c2ccccc21,–,84.7 µM (active)
O=C(O)c1cccnc1,inactive,–
O=C(O)c1[nH]n(-c2ccc(S(=O)(=O)O)cc2)c(=O)c1N=Nc1ccc(S(=O)(=O)O)cc1,inactive,–
Oc1ccc(O)cc1,inactive,–
NC=O,inactive,–
Cc1cn([C@H]2C=C[C@@H](CO)O2)c(=O)[nH]c1=O,–,10.3 µM (active)
